# Only some compounds are listed: those with a hit (about 11% of all), similar ones and a draw of the others.
# MCF10A rerep: induces DNA re-replication in MCF 10a normal breast cells; MCF 10A DNA re-replication, Hoechst nuclear intensity, 48 h; 2.9% of 350,000 active; Potency, µM (titrated, usually from 46.1 µM), for the others: at the top dose activity, positive = re-replication, most hits filed as activators; further: potency means the concentration at half of the fitted maximal effect; % of control where 0% means no effect; nearly all actives have a fitted effect of over 50% in size
# SW480 rereplic: DNA re-replication induction in SW480 cells | SW480 DNA re-replication, Hoechst DNA content imaging, 48 h | Potency, µM (series often up to 46.1 µM), for inactives: at the top dose re-replication activation, actives largely listed as activators | 1.8% of 340,000 active; further: potency means the concentration at half of the fitted maximal effect; % of control where 0% means no effect; nearly all actives have a fitted effect of over 55% in size
#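 Quantitative HTS format with DMSO vehicle controls; 48 hr drug incubation at 37 C, then 40 min Hoechst staining and scanning imager measurement at 405 nm excitation.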
# RORg inh: inhibitors of mouse ROR gamma transcriptional activity; P51450; Drosophila S2 Gal4-RORgamma UAS-luciferase reporter, 20 h; Potency, µM (doses to about 53.6 µM), inactives show top-dose activity change, negative = inhibition, most hits filed as inhibitors; 5.4% of 310,000 active; further: potency means the concentration at half of the fitted maximal effect; on the % scale 0 is the no-effect control and ±100 the full control effect; nearly all actives have a fitted effect of over 60% in size
# Target sequence (P51450 whole entry, looked up, the tested form may be a part): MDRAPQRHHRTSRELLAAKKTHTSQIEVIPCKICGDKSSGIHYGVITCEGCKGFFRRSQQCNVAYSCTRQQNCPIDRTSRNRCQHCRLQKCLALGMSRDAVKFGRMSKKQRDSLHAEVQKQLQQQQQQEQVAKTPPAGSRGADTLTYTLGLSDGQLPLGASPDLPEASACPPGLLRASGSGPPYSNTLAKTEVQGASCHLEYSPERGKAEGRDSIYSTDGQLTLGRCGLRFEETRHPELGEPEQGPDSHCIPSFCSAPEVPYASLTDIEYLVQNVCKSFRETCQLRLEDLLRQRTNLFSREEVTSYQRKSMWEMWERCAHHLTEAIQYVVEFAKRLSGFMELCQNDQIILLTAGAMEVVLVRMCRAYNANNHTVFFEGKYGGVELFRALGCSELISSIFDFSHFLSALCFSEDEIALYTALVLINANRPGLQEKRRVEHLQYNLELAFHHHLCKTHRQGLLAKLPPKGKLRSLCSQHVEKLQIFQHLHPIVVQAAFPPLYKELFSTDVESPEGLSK
#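 Compounds are pin-transferred onto Drosophila Schneider cells expressing a copper-inducible Gal4–ROR gamma transactivation domain fusion. After 1 hr, copper sulfate is added to 700 uM final; luciferase is read 20 hr later.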
# VP16 counter: inhibits Gal4-VP16 luciferase reporter, ROR gamma counter-screen; Potency, µM (top dose mostly 53.6 µM), inactives show at the top dose activity, negative = inhibition, usual class: inhibitors; AID 2546; Drosophila S2 Gal4-VP16 UAS-luciferase, luminescence, 20 h; 3.5% of 310,000 active;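 further: Gal4-VP16 expression switched on by copper sulfate through the metallothionein promoter; potency means the concentration at half of the fitted maximal effect; on the % scale 0 is the no-effect control and ±100 the full control effect; nearly all actives have a fitted effect of over 50% in size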
# IL1B secr inh: blocks inflammasome-driven IL-1 beta release | THP-1 LPS/ATP IL-1B secretion, AlphaLISA, 16 h; hits give low values | activity change, % at 57.5 µM | 4.7% of 360,000 active | AID 743279; in the data active means activity change below about -50%; inconclusive means mostly about -30% to -49%; further: on the % scale 0 is the no-effect control and ±100 the full control effect
#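 Secreted IL-1B measured by AlphaLISA bead assay after 16 h compound exposure of THP-1 cells; compounds (final up to 57.5 uM) added 1 h before LPS (250 ng/mL) and ATP (1.25 mM) stimulation; lower signal means less secretion.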
# Numbers without * were called inactive; ? = inconclusive; . = not tested or not shown; ! = not confirmed by another sample; [ ] = remark or other dose. Unless noted, the call rests on the fitted dose curve; in most records, active means well fitted curve in the direction sought with a large enough effect; inconclusive means small, poorly fitted or top-dose-only effect, or another doubt; inactive means no such curve, though single readings can be large; an effect the other way counts as inactive or inconclusive.
SMILES,MCF10A rerep,SW480 rereplic,RORg inh,VP16 counter,IL1B secr inh
O=C(Cc1ccc(NC(=O)C2CCCN(C(=O)C3CCC3)C2)cc1)Nc1ccc(C(=O)N2CCOCC2)cc1 (stereo not given),11%,?,.,.,6
CCOc1ccccc1N=NC1C(=O)N(C(N)=S)N=C1C (stereo not given),2%,?,0.71µM*,1µM*,41
CCC[C@@H](CN1CCC[C@H]1CN1C(N)=NC[C@@H]1Cc1ccccc1)N1C[C@@H]([C@H](C)CC)N(CCCC2CCCC2)C1=N,18µM*,?,.,.,-96*
COc1cc(/C=C/C(=O)OCC(=O)NCc2ccco2)ccc1OC(F)F,-2%,-7%,2.5µM*,4µM*,0
Cc1c(C(=O)Nc2nc3ccccc3[nH]2)oc2ccc(Br)cc12,?,0%,5.6µM*,4.5µM*,-6
O=C(c1cccs1)c1c[nH]cc1-c1ccccc1,-12%,-32%,.,.,-57*
COc1ccccc1-c1nnc2n1N=C(c1c(OC)cccc1OC)CS2,.,.,-6%,1%,.
Cc1ccccc1OCCOCCN1CCCCCC1,11%,5%,-10%,0%,-52*
O=C(/C=C/c1ccc(O)c(O)c1)c1ccc(O)cc1O,.,.,-43%,0%,.
CCCS(=O)(=O)NC(=O)C1(C)CCCN(C(=O)C(C)(C)Oc2ccc(Cl)cc2)C1 (stereo not given),.,.,.,.,10
COC(=O)[C@@]1(Cc2ccccc2)[C@H]2C(=O)N(C)C(=O)[C@H]2[C@H]2CN=C(SCc3ccccc3)N21,-6%,9%[9.22 µM],.,.,4
N#CCCCS(=O)(=O)c1nnnn1C1CCCCC1,.,.,16%,-8%,.
Cn1c(=N)n(CC(=O)c2ccc(F)cc2)c2ccccc21,-2%,-3%,8.9µM*,11µM*,2
O=C1c2cccc3cccc(c23)C(=O)C1(O)O,21µM*,?,.,.,-94*
Cc1ccc(NC(=O)CCC(=O)NNC(=O)COc2ccc([N+](=O)[O-])cc2)c(C)c1,1.6µM*,2%,-16%,-5%,2
CCN(CC)CCn1c2ccccc2c2cnc(N)c(C#N)c21,?,?,0.18µM*,-63%,-104*
CCc1ccc(NCc2nc3ccccc3c(=O)[nH]2)cc1,28%,5%,?,?,22
CCCCN1CCCCC1(C)C(=O)NCc1cccs1 (stereo not given),.,.,.,.,6
N#CC(=C=[N-])c1nc2ccccc2nc1-[n+]1cccc(NC(=O)c2ccccc2)c1,-1%,-39%,5µM*!,?,-24
COc1ccc(S(=O)(=O)NC(=O)C2(C)CCN2C(=O)Cc2cc(C)cc(C)c2)cc1 (stereo not given),.,.,.,.,5
Cc1ccc2nc3c(cc(C(=O)NC4CCS(=O)(=O)C4)n3Cc3ccccc3)c(=O)n2c1 (stereo not given),23µM*,23µM*,0%,-17%,-9
c1ccc(CNc2ncnc3ccc(-c4ccc5c(c4)OCO5)cc23)cc1,.,.,?,-16%,.
Cc1ccc(NC2=NCC(Cc3ccc(Br)cc3)S2)cc1 (stereo not given),?,?,13µM*,?,-96*
CC(=O)c1cccc(NC(=O)c2c(-c3c(F)cccc3Cl)noc2C)c1,?,-6%,.,.,22
CN(C)c1ccc(/C=C2/C[N+](C)(C)C/C(=C/c3ccc(N(C)C)cc3)C2=O)cc1,?,?,.,.,-98*
N#C/C(=C\N1CCN(Cc2ccc3c(c2)OCO3)CC1)c1nc2ccccc2s1,21µM*,?,?,-2%,-11
CCOc1ccc(/C=C2\SC(=S)N(CC(=O)Nc3ccccn3)C2=O)cc1,?,?,9%,11%,12

# Compound activity (PubChem BioAssay)
